This is an account of results in the OligoGym collection.
Note: reference of the scale not given here.

In the first assay the target is ZFAND2A. In words: pooled miR-30 sensor sort-seq; sequence = guide strand. The note with it: shRNA.
As to TTCTGAACAATGCTTCCCCAAA, the sensor-assay potency score (higher = more potent) was -1.18.
On the same count and under the same terms, to TTTTACTGGAAGAAAATCTAGC belongs -0.26; to AGTCTTTTCTGAACAATGCTTC, -1.25; to TCTCTTTCTTCTTGCAGCCCTC, -1.15.
Same read-out and setting: to TACTGGAAGAAAATCTAGCTGC belongs 0.313.
On the same count and under the same terms, to TTGGGCACATACCATCTGCAGC belongs -1.16; to TACTGGGACGAGCACATCCTTC, -1.34; to TTCTCTTTCTTCTTCCCAGGGT, 0.483.
With TTTCTGAACAATGCTTCCCCAA, the sensor-assay potency score (higher = more potent) was -0.747.
The same measure, in the same setting: with TACCATCTGCAGCATCTCTTTC the figure was -0.989; with TTACAGAGTGGGCATACTGGGA, -0.899.

Another assay deals with ZFAND6. The description is as above. The note with it: shRNA.
Sequence TTCCTGCACATGAAACAGCGAT had a sensor-assay potency score (higher = more potent) of -1.19.
On the same count and under the same terms, to TAGATGAAGATGTAGAGTCTAA belongs -0.473; to TAGCATACTGAACACATGCCAT, -0.592.
The same measure, in the same setting: to TTCCATAAAATCCACAGCCAGT belongs -1.07.
On the same count and under the same terms, with TACTACTATTCTGTCTTTGAAG the figure was -0.924; with TTGTGTACATCTGAGTAACGGT, -0.562.
In turn, TAGAGTCTAATGCTGACTGGGC registered a sensor-assay potency score (higher = more potent) of -0.0965.
With TTATTCTACCATTACTACTATT, the sensor-assay potency score (higher = more potent) is -1.18.
On the same count and under the same terms, with AAGATGTAGAGTCTAATGCTGA the figure was -0.785; with TTTCTCAGCAGCATCGGCTTTG, -0.787.
Still for that read-out and setting: to TCTACCATTACTACTATTCTGT belongs 0.0585.
The sequence TTTTCACCAACAACTACTGGAT displayed a sensor-assay potency score (higher = more potent) of -0.128.

The target in another assay is ZFHX4. The assay is described as above. The note with it: shRNA.
TAACATTTCACATTCTTGCATG showed a sensor-assay potency score (higher = more potent) of -0.369.
Still for that read-out and setting: to TTTGTTGCTGAGGACGTCCTGA belongs -0.337.
On the same count and under the same terms, with TTGCTCTCTGACATCTTGCTAG the figure was -0.546; with TTTGTCATCGCAGACCTCCGTG, -0.26; with TTTGTTACCAATACTATCGGTG, -0.044.
The same measure, in the same setting: to TTGCTTGTTCGAATGTACCGTT belongs 0.0955; to TAGAGCTACTATCACTTCCTAC, -0.103; to TTTATTTCTCTGTCGTTCCTTA, 0.274.
Sequence TTGATCTTGCAGTGTGTCGGGG showed a sensor-assay potency score (higher = more potent) of 0.234.
Same read-out and setting: with TTGAAGTTCAGCTTCACTCAGT the figure was 0.0714; with TTCTTCTGTACCTTCTGCCTGT, 0.382; with ATCGCTAACACAACCATCGAAT, -0.685.

A further assay concerns the target ZFP62. The description is as above. The settings on record: shRNA.
TTTGCCACAGACATCACACTTG registered a sensor-assay potency score (higher = more potent) of 0.373.
In turn, TTCTGCTTGAGAAAAAAGCTTT came in with a sensor-assay potency score (higher = more potent) of -0.449.
TATGTAATTTCTTAACAGCATT: the sensor-assay potency score (higher = more potent) was -1.56.
